Common to all, as to test: DAPPL (digital affinity profiling via proximity ligation, sequencing); 10 mM Tris-HCl pH 7.5, 50 mM NaCl, 1 mM DTT, 4% glycerol, room temperature, 30 min; GST-TFs on glutathione beads, 16-mer random dsDNA library, 0.1% formaldehyde crosslink after washing; high values mean tight binding
Holding throughout (conditions): protein: recombinant; tags: N-terminal GST; dsDNA, one strand shown

One assay concerns the target T1, ERF (Homo sapiens, UniProt P50548 1-548).
T1 sequence: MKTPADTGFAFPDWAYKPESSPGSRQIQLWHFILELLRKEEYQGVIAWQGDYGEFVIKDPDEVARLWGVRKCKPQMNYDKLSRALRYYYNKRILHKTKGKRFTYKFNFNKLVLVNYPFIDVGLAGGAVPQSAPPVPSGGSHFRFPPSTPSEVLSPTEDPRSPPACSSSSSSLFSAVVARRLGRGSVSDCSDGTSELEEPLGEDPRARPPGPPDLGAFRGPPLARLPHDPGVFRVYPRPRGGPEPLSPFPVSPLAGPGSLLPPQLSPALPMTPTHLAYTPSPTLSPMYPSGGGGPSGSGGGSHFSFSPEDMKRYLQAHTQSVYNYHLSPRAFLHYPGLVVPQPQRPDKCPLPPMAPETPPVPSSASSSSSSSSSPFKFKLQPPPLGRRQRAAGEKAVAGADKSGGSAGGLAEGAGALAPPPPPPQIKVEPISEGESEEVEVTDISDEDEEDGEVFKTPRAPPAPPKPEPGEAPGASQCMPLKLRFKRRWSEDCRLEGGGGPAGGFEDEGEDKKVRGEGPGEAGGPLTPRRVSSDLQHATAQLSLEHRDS
The method in brief:
(§1)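 Pools of DNA-barcoded human transcription factors, expressed in yeast as GST fusions on glutathione beads and combined with a tag-only sample, were incubated with 200 nmole of a 16-mer random double-stranded DNA library. Incubation took 30 min at room temperature in Tris/NaCl/DTT/glycerol buffer and was followed by washing, 0.1% formaldehyde crosslinking, proximity ligation (BsaI/T4 ligase, 1 h, 37 °C), PCR amplification and sequencing on an Illumina NextSeq500. Binding signal is the ratio of a hexamer's read frequency for a factor to its frequency for the tag-only sample.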

In the next assay the target is T2, ETV3L (Homo sapiens, UniProt Q6ZN32 1-361).
T2 sequence: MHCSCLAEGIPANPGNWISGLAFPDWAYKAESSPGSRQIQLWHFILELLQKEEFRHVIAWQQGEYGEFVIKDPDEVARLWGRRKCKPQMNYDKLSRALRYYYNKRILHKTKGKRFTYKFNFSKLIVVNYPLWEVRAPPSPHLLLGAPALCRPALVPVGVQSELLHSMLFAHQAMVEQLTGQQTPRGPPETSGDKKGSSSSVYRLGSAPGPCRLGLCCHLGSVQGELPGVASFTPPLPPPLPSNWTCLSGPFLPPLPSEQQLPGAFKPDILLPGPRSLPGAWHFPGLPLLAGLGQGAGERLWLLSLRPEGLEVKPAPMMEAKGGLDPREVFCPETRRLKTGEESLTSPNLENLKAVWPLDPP
The method in brief: as §1

A further assay deals with T3, ETS2 (Homo sapiens, UniProt P15036 1-469).
T3 sequence: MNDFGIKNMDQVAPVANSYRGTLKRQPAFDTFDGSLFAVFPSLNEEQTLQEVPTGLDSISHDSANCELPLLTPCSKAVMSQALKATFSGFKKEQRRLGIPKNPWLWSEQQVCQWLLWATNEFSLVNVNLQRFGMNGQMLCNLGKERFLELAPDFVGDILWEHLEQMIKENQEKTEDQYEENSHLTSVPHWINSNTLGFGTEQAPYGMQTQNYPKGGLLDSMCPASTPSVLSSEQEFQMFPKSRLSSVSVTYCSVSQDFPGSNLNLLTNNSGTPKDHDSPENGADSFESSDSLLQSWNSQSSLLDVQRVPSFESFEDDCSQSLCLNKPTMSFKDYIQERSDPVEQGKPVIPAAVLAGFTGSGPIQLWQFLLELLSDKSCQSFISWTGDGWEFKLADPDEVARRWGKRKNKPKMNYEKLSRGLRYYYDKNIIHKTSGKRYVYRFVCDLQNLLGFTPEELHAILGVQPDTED
The method in brief:
as §1

The next assay concerns the target T4, SPDEF (Homo sapiens, UniProt O95238 1-335).
T4 sequence: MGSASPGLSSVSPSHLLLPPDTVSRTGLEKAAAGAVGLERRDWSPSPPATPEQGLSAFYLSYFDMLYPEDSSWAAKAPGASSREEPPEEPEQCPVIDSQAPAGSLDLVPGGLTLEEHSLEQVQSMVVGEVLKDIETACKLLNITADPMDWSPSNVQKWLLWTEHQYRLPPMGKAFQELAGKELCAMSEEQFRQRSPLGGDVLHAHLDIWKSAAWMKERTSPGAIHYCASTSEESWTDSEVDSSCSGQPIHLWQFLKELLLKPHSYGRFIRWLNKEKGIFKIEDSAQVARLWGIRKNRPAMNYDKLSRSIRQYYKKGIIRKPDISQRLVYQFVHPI
The method in brief: as §1

For a further assay, the target named is T5, ELF5 (Homo sapiens, UniProt Q9UKW6-2 1-255).
T5 sequence: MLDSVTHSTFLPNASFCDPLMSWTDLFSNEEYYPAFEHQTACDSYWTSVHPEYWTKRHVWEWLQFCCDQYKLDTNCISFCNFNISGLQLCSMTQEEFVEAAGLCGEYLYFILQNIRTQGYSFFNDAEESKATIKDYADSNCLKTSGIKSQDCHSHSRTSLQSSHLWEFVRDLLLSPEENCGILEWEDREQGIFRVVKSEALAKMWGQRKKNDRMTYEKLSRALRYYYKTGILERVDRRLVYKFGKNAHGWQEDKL
The essentials:
as §1

For a further assay, the target named is T6, ETV3 (Homo sapiens, UniProt P41162-2 1-143).
T6 sequence: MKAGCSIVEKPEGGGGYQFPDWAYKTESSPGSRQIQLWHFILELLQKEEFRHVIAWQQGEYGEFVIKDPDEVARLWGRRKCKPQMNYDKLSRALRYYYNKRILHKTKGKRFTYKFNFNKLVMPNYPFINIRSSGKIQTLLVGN
The essentials: as §1

The target in a further assay is ETV6 (Homo sapiens, UniProt P41212 1-452). The essentials: as §1
Sequence of ETV6 (P41212 whole entry): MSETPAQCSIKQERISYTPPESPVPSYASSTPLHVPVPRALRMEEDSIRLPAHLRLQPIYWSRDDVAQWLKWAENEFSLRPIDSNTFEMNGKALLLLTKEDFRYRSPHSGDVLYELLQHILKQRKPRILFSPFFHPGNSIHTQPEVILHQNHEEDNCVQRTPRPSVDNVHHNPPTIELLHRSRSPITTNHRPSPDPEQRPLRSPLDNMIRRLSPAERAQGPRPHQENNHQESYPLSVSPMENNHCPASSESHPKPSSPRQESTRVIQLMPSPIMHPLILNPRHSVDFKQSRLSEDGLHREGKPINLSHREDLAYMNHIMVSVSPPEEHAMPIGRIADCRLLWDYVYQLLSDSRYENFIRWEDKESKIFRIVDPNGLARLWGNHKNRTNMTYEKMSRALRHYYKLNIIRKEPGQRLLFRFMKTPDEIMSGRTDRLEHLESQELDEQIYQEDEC
Another assay concerns the target T7, ETV7 (Homo sapiens, UniProt Q9Y603 1-341).
T7 sequence: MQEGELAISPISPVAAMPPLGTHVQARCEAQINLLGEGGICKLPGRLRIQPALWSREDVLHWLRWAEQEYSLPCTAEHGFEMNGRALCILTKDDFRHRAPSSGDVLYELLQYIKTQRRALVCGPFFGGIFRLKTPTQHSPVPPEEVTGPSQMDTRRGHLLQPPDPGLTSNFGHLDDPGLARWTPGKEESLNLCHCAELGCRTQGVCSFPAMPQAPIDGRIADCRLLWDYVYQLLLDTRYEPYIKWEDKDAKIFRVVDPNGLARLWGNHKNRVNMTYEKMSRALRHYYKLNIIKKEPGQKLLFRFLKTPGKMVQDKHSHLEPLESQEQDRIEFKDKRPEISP
The essentials:
as §1

In the case of TCGCCG, the binding signal in the assay with ERF is 1.38 fold enrichment (6-mer frequency, TF over GST control); with ETV3L, 1.25 fold enrichment (6-mer frequency, TF over GST control); with ETS2, 1.26 fold enrichment (6-mer frequency, TF over GST control); in the assay with SPDEF it was 1.01 fold enrichment (6-mer frequency, TF over GST control); with ELF5 it was 1.15 fold enrichment (6-mer frequency, TF over GST control); in the assay with ETV3, 1.2 fold enrichment (6-mer frequency, TF over GST control). Moreover, in the assay with ETV6, the binding signal was 1.13 fold enrichment (6-mer frequency, TF over GST control).
For CCCATG, the binding signal with ERF is 1.14 fold enrichment (6-mer frequency, TF over GST control); with ETV3L, 1.11 fold enrichment (6-mer frequency, TF over GST control); with ETS2 it was 1.02 fold enrichment (6-mer frequency, TF over GST control); with SPDEF it was 1.1 fold enrichment (6-mer frequency, TF over GST control); with ETV3, 1.14 fold enrichment (6-mer frequency, TF over GST control); with ETV6, 1.12 fold enrichment (6-mer frequency, TF over GST control).
Consider GGATCC, for which the binding signal is 1.06 fold enrichment (6-mer frequency, TF over GST control) with ERF; 1.15 fold enrichment (6-mer frequency, TF over GST control) with ETV3L; 1.22 fold enrichment (6-mer frequency, TF over GST control) in the assay with ETS2; 2.07 fold enrichment (6-mer frequency, TF over GST control) with SPDEF; 1.13 fold enrichment (6-mer frequency, TF over GST control) in the assay with ELF5; 1.13 fold enrichment (6-mer frequency, TF over GST control) with ETV3. For the same sequence, in the assay with ETV6, the binding signal is 1.08 fold enrichment (6-mer frequency, TF over GST control).
With GATACG, the binding signal is 1.12 fold enrichment (6-mer frequency, TF over GST control) with ERF; 1.1 fold enrichment (6-mer frequency, TF over GST control) with ETV3L; 1.11 fold enrichment (6-mer frequency, TF over GST control) in the assay with ETS2; 1.35 fold enrichment (6-mer frequency, TF over GST control) with SPDEF; 1.1 fold enrichment (6-mer frequency, TF over GST control) in the assay with ELF5; 1.12 fold enrichment (6-mer frequency, TF over GST control) with ETV3. For the same sequence, the binding signal with ETV6 is 1.09 fold enrichment (6-mer frequency, TF over GST control).
On to CCGTAA, for which the binding signal in the assay with ERF was 1.08 fold enrichment (6-mer frequency, TF over GST control); with ETV3L, 1.12 fold enrichment (6-mer frequency, TF over GST control); with ETS2 it was 1.16 fold enrichment (6-mer frequency, TF over GST control); with SPDEF it was 1.2 fold enrichment (6-mer frequency, TF over GST control); in the assay with ELF5, 1.22 fold enrichment (6-mer frequency, TF over GST control); with ETV3, 1.12 fold enrichment (6-mer frequency, TF over GST control). Further, the binding signal in the assay with ETV6 is 1.08 fold enrichment (6-mer frequency, TF over GST control).
Turning to AGGGCT, the binding signal with ERF is 1.1 fold enrichment (6-mer frequency, TF over GST control); with ETV3L, 1.06 fold enrichment (6-mer frequency, TF over GST control); with ETS2, 1.02 fold enrichment (6-mer frequency, TF over GST control); with ETV7, 1.12 fold enrichment (6-mer frequency, TF over GST control); with ELF5 it was 1.05 fold enrichment (6-mer frequency, TF over GST control); in the assay with ETV3, 1.06 fold enrichment (6-mer frequency, TF over GST control). The binding signal in the assay with ETV6 is 1.09 fold enrichment (6-mer frequency, TF over GST control).
Consider TAGCGA, for which the binding signal with ERF is 1.19 fold enrichment (6-mer frequency, TF over GST control); with ETV3L it was 1.02 fold enrichment (6-mer frequency, TF over GST control); with ETS2 it was 1.01 fold enrichment (6-mer frequency, TF over GST control); with SPDEF, 1.02 fold enrichment (6-mer frequency, TF over GST control); in the assay with ETV6 it was 1 fold enrichment (6-mer frequency, TF over GST control).

The values above are taken from publication PMC7862700, “An all-to-all approach to the identification of sequence-specific readers for epigenetic DNA modifications on cytosine”.
